Measured values taken from PubChem BioAssay AID1259415 (National Center for Advancing Translational Sciences (NCATS), 2018).
Screen size: about 410,000 compounds; about 18,000 (4.4%) were called active. Not shown: some 7% with an inconclusive outcome. Cut-off read from the data, not from the text of the source: active = activity change below about -60%; inconclusive = no clear call, values can overlap the other calls; inactive = above about -39%. The entries come from a sample that favours actives as a whole.

experiment: qHTS Assay for inhibitors of the human cytomegalovirus (HCMV); settings: HFF cells, HCMV-luciferase reporter, 72 h; at 57.5 µM; stronger effect = lower value
Outline: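 Compounds were evaluated in HFFs infected with an HCMV luciferase reporter virus (MOI 1 PFU/cell). Luciferase in lysates collected 72 h post infection served as the replication measure.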
% is set by controls: 0 for no effect and ±100 for the full control effect.

SMILES | activity change, negative = inhibition
CCc1nn(CC(=O)NCC(C)c2ccccc2)c(=O)c2cc3occc3n12 (stereo unspecified) | -13.6% (inactive)
CCCCOc1ccc(C(=O)NCC(=O)OCC(=O)c2c(N)n(C)c(=O)n(C)c2=O)cc1 | -28.8% (inactive)
S=c1[nH]nc(CSCc2ccc(Cl)cc2Cl)n1-c1ccccc1 | -18.3% (inactive)
COc1ccccc1CNc1nccn(-c2ccc(F)cc2)c1=O | 18.6% (inactive)
O=[N+]([O-])c1ccc(Oc2ccc(F)cc2Br)c2ccncc12 | -78.1% (active)
CC(NC(=O)CCc1cn(Cc2ccccc2Cl)c2ccccc12)c1ccccc1 (stereo unspecified) | -11.3% (inactive)
CCCc1cc(=O)[nH]c(SCC(=O)N2C(C)CCCC2C)n1 (stereo unspecified) | 24.9% (inactive)
Cc1cc(N2CCN(c3cccc(C(F)(F)F)c3)CC2)n2nc(-c3ccccc3)nc2n1 | -20.6% (inactive)
Cc1nn(C(C)C(=O)N2CCOCC2)c(=O)c2nn(-c3ccccc3)c(C)c12 (stereo unspecified) | -17.5% (inactive)
COc1cc([C@H](Cc2ccccc2)NC(C)=O)oc(=O)c1 | -10.1% (inactive)
Cc1cc(-c2ccccc2)n2nc(-c3ccccc3)cc2n1 | -2.35% (inactive)
COc1cc(C(CC(=O)NCCC(C)C)N2Cc3ccccc3C2=O)cc(OC)c1OC (stereo unspecified) | 22.7% (inactive)
Cc1cccc(-n2c(C)cc(/C=N\NC(=O)c3cccs3)c2C)c1 | -61.8% (active)
COc1ccccc1NC(=O)CSc1nnc(CNC(=O)c2ccccc2F)o1 | -5.51% (inactive)
CCCCOCCCNC(=O)C[C@@H]1C[C@@]2(C(=O)OCC)CCCC=C2N(CCC2=CCCCC2)C1=O | 22.8% (inactive)
O=C(NCCc1ccccn1)c1cc(C(=O)C2CCCCC2)c[nH]1 | 24.3% (inactive)
O=c1c(NCc2cccs2)nccn1-c1ccccc1 | 54.2% (inactive)
O=C(Nc1c(Br)cc2c(c1Br)Cc1cc([N+](=O)[O-])ccc1-2)C(Cl)Cl | -31.6% (inactive)
CCN(CC)C(=O)c1ccc(NC(=O)c2cc(-n3cnnc3)ccc2Cl)cc1 | 34.8% (inactive)
CCOc1ccccc1NC(=O)CN1CCN(S(=O)(=O)c2ccc(Br)cc2)CC1 | -1.48% (inactive)
COc1ccccc1C(=O)NCCC(=O)N(C)Cc1cccnc1 | 0% (inactive)
O=C(/C=C/c1ccc(OCc2c(F)cccc2Cl)cc1)N1CCOCC1 | -85.8% (active)

SMILES | activity change, negative = inhibition
COc1ccc(-c2noc(CSc3nnc(-c4ccccc4)n3-c3ccc(F)cc3)n2)c(OC)c1 | -21.4% (inactive)
CC(c1ccco1)N(C(=O)c1ccc(S(=O)(=O)N2CCCCC2)cc1)c1ccccn1 (stereo unspecified) | -14.3% (inactive)
Cc1ccc(S(=O)(=O)N2CCC(C(=O)Nc3cc(C)ccc3C)CC2)cc1 | 10.8% (inactive)
O=C(CSc1cccc2cccnc12)N/N=C/c1cccnc1 | -101% (active)
COc1ccccc1N1CCN(C(=O)c2cc(=O)c3cc(C)cc(C)c3o2)CC1 | -72.5% (active)
COc1cc(CN(CC2CCCO2)C(=O)c2ccccc2F)cc(OC)c1OC (stereo unspecified) | -11.3% (inactive)
O=S(=O)(c1ccc2nc(NCc3ccccc3Cl)ccc2c1)N1CCCCC1 | -22.2% (inactive)
CC(C)(C)OC(=O)N1CCC(c2c(C(=O)NCc3ccccn3)cnn2-c2ccc(F)cc2)CC1 | 14.7% (inactive)
Cc1ccc(Sc2ccncc2S(N)(=O)=O)cc1 | 55.9% (inactive)
CN(C)C(CNC(=O)c1cccc(C#N)c1)c1ccco1 (stereo unspecified) | -2.12% (inactive)
COc1ccc(S(=O)(=O)Nc2cccnc2)c(Cl)c1Cl | -8.35% (inactive)
COc1ccc(CNC(=O)/C(C#N)=C/c2cccc(OC)c2OC)cc1 | -83.6% (active)
COC(=O)c1ccc(Nc2ncnc3sccc23)cc1 | -62.4% (active)
CCCN(CC(=O)Nc1ccccc1C)C(=O)c1ccc2[nH]c3c(c2c1)CC(C)CC3 (stereo unspecified) | -61.3% (active)
CC1(C(=O)OCC(=O)Nc2ncc(Cl)cc2Cl)CC1(Cl)Cl (stereo unspecified) | -27.2% (inactive)
COC(=O)c1c(NC(=O)c2ccc(Cl)c(Cl)c2)sc2c1CCCC2 | 15% (inactive)
Cc1c(C(=O)NCc2ccccc2)cnn1-c1ccccc1 | -15.9% (inactive)
COC(=O)c1c(NC(=O)CCCOc2ccccc2)sc2c1CCC(C)C2 (stereo unspecified) | 5.16% (inactive)
COc1cccc(/C=C/c2ccc3ccccc3n2)c1OC(C)=O | -95.1% (active)
O=C(CC1N=C2c3ccccc3N=C(SCc3cccc(Cl)c3)N2C1=O)NCc1ccc2c(c1)OCO2 (stereo unspecified) | -15.6% (inactive)
O=C(CC1(O)C(=O)N(CN2CCOCC2)c2ccccc21)c1ccccc1 (stereo unspecified) | 23.8% (inactive)
CCCCNC(=O)c1ccc2c(c1)NC(=O)C(C(C)C)N2 (stereo unspecified) | 7.34% (inactive)

SMILES | activity change, negative = inhibition
O=S(=O)(NCCc1nnc2ccc(SCc3ccc(Cl)cc3Cl)nn12)c1ccccc1 | 5.81% (inactive)
C=Cn1cc[n+](CC(=O)c2ccc(OC)c(OC)c2)c1 | -10.4% (inactive)
CC(C)CNc1cccc2c1S(=O)(=O)N[C@H](CC(C)C)CO2 | -24.9% (inactive)
Cc1nonc1C1CCCN1Cc1nc(-c2ccc(F)cc2F)oc1C (stereo unspecified) | -69.4% (active)
O=C(Nc1nc2c(s1)CCCC2)c1ccccc1F | -68.5% (active)
CC(=O)OC1CCC2(C)C(=CCC3C4CC(=O)N(O)C(=O)C4(C)CCC32)C1 (stereo unspecified) | 17.9% (inactive)
Cc1cc2nnc(SCC(=O)N3CCN(c4ccccc4)CC3)n2c(N)n1 | 2.88% (inactive)
Nc1[nH]c(C(=O)c2ccccc2)c(-c2ccncc2)c1C(=O)NCc1cccc2ccccc12 | -19.1% (inactive)
O=C(NCC(c1ccc(Cl)cc1)N1CCOCC1)c1ccccc1F (stereo unspecified) | 1.34% (inactive)
Cc1cc(OC(C)C(=O)Nc2sc3c(c2C(N)=O)CCCC3)ccc1Cl (stereo unspecified) | -5.13% (inactive)
COc1cc(CN(C(=O)c2ccccc2Br)c2ccccn2)cc(OC)c1OC | -1.41% (inactive)
COc1cccc(C(c2nnnn2-c2ccc3c(c2)OCCO3)N2CCC3(CC2)C(=O)NCN3c2ccccc2)c1OC (stereo unspecified) | -15.1% (inactive)
Cc1cccc(NC(=O)CSc2ncc(-c3ccccc3)[nH]2)c1C | 45.4% (inactive)
CCOC(=O)c1ccc(-c2ccc(/C=C(\C#N)C(=O)Nc3ccc(C)cc3)o2)cc1 | 31.4% (inactive)
Cc1ccc(C)c(NC(=O)CSC2=Nc3ccccc3N=C(c3ccc(F)cc3)C2)c1 | 22.5% (inactive)
Cc1ccc(-c2nc(CS(=O)(=O)CC(=O)NCc3ccccc3Cl)c(C)o2)cc1 | -14.3% (inactive)
Cc1ccc(C(O)P(=O)(OC(C)C)c2ccc(N(C)C)cc2)cc1 (stereo unspecified) | 15.1% (inactive)
Cc1ccsc1C(=O)NNC(=O)COc1ccc(Br)cc1 | -16.1% (inactive)
CCOC(=O)c1c(C)[nH]c2c1-c1ccccc1C(=O)C2=O | -99.7% (active)
Cc1ccc2nc(COc3cccc(NC(=O)c4cccc(Cl)c4)c3)cc(=O)n2c1 | 9.28% (inactive)
COc1ccc(C)cc1-n1nnnc1SCC(=O)c1cc(C)n(Cc2ccco2)c1C | 39.6% (inactive)
CC(C)(C)c1ccc(CN2C(=O)CN=C(c3ccccc3)c3ccccc32)cc1 | -79.6% (active)

SMILES | activity change, negative = inhibition
CSc1ccc(CCNC(=O)c2ccc3c(c2)nc2n3CCOC2)cc1 | 11.7% (inactive)
COc1ccc(N2CCN(S(=O)(=O)CCNC(=O)C34CC5CC(CC(C5)C3)C4)CC2)cc1 | -36.2% (inactive)
Cc1ccc(NC(=O)N[C@H]2CC[C@@]34CCCN3C(=O)CCC[C@H]4C2Cc2ccccc2)cc1 (stereo partly specified) | 26.8% (inactive)
COC(=O)c1sccc1S(=O)(=O)N(CC(=O)Nc1ccc(C)c(F)c1)c1ccc(C)c(C)c1 | -9.21% (inactive)
Cc1ccc(S(=O)(=O)N2C[C@@H]3CCCC[C@@H]3[C@@H](C)[C@H]2c2cn(Cc3ccccc3)c3ccc(F)cc23)cc1 | -65.2% (active)
O=C(Nc1nccs1)c1cc(S(=O)(=O)N2CCOCC2)c(Cl)cc1Cl | 32.2% (inactive)
CCN(Cc1ccncc1)C(=S)Nc1ccccc1C | 2.81% (inactive)
Cc1nn(-c2ccccc2)c(C)c1NC(=O)COC(=O)c1cc(Cl)ccc1O | 9.57% (inactive)
Cc1nc(Nc2ccc3c(c2)OCCO3)c2nnn(Cc3ccccc3Cl)c2n1 | -91.8% (active)
COc1ccccc1OCCNc1cc(N2CCOCC2)ccc1[N+](=O)[O-] | 63.8% (inactive)
COc1ccc(OC)c(CCNC(=O)CCCn2c(=O)c3cccn3c3cccnc32)c1 | 6.58% (inactive)
CCCCN(C)S(=O)(=O)c1ccc(C(=O)Nc2sc3c(c2C(N)=O)CC(C)(C)NC3(C)C)cc1 | -1.57% (inactive)
CCN1C(=O)c2ccccc2Sc2ccc(NC(=O)Cc3ccc(OC)cc3)cc21 | 11.2% (inactive)
O=C(CNC(=O)c1n[nH]c2ccccc12)Nc1cc(Cl)ccc1Cl | 12.1% (inactive)
O=C(Nc1cccc(S(=O)(=O)Nc2ccc(Cl)cc2)c1)c1ccc2c(c1)OCCO2 | -94.5% (active)
CN(C)C1=NC[C@H](Cc2ccccc2)N1CCc1ccc(F)cc1 | -5.86% (inactive)
C=C(C)CNC(=S)Nc1ccc(S(=O)(=O)Nc2cnc3ccccc3n2)cc1 | -30.9% (inactive)
O=S(=O)(c1ccc(Br)cc1)c1nc(-c2ccccc2)oc1NCc1cccnc1 | -3.8% (inactive)
CCOc1ccc(NC(=O)c2cn(C3CCCCC3)c(=O)c3c2c2ccccc2n3C)cc1 | -4.97% (inactive)
Cc1cc2nc(-c3ccc(NC(=O)c4cc5ccccc5o4)cc3)oc2cc1C | 98.1% (inactive)
